Here are results for 22 compounds from PubChem BioAssay (Tox21).

Values joined by “and” are separate entries in the source; they are usually repeats but may differ in a detail not shown here. Equal values may be shown once. Results filed as inconclusive are left out. Unmarked numbers belong to inactive results. Active and inactive are the calls of the source. The call rests on the fitted dose curve; in most records, active means well fitted curve in the direction sought with a large enough effect in the repeat runs; inconclusive means weak or mixed curves; inactive means no such curve, though single readings can be large; an effect the other way counts as inactive or inconclusive.

The nature of assay [1]: qHTS RealTime-Glo MT Cell Viability Assay in HEK293 cells - 16 hour (AID 1224872). Further: nearly all actives have a fitted effect of over 50% in size. On activity change, negative = cytotoxicity: top concentration of the series differs between compounds. The method in brief: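 Viability tracked continuously by luminescence as live cells reduce a prosubstrate for NanoLuc; HEK293 cells preincubated 5 h, compound-treated at 37 C, and read at 0, 8, 16, 24, 32 and 40 h.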
On the technique in general: Quantitative high-throughput screening tests each substance at several concentrations.

A short description of assay [2]: qHTS RealTime-Glo MT Cell Viability Assay in HepG2 cells - 8 hour (AID 1224873). Further: nearly all actives have a fitted effect of over 55% in size. The method in brief: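 Real-time viability: cells seeded at 600 per well together with NanoLuc and cell-permeant prosubstrate, compounds added after 5 h incubation. Luminescence tracked at 0, 8, 16, 24, 32 and 40 h of exposure.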
Assay [3] is described as follows: qHTS RealTime-Glo MT Cell Viability Assay in HEK293 cells - 40 hour (AID 1224874). Further: nearly all actives have a fitted effect of over 50% in size. The following applies: RealTime-Glo luminescence; max response: stronger effect = lower value. The method in brief: (§1)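 Kinetic, non-lysing viability readout. Seed HEK293 (600/well) with reagent, incubate 5 h at 37 C/5% CO2, pin 23 nL compound in DMSO, incubate at 37 C, read luminescence at 0, 8, 16, 24, 32, 40 h.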

Assay [4] is described as follows: A CellTox Green Cytotoxicity Assay to monitor cytotoxicity in HEK293 cells - 24 hour (AID 1224875). Further: nearly all actives have a fitted effect of over 45% in size. On activity change: series mostly up to about 77 µM. A digest of the protocol:
(§2)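 Real-time, in one plate: 600 HEK293 cells/well with dead-cell DNA dye, pinned compound after 5 h, 37 C incubation over 40 h; viable cells give no appreciable fluorescence.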

Assay [5] can be described thus: A CellTox Green Cytotoxicity Assay to monitor cytotoxicity in HepG2 cells - 16 hour (AID 1224876). Further: nearly all actives have a fitted effect of over 45% in size. The method in brief: (§3)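 Cytotoxicity was tracked as dead-cell DNA fluorescence in HepG2 cells treated with test compounds at 37 C; each time-point value comes from one kinetic series spanning 0, 8, 16, 24, 32 and 40 h.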
Assay [6] can be described thus: qHTS RealTime-Glo MT Cell Viability Assay in HepG2 cells - 32 hour (AID 1224877). Further: nearly all actives have a fitted effect of over 55% in size. A digest of the protocol:
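Viability was tracked continuously by NanoLuc luminescence from prosubstrate reduced by living HepG2 cells, at successive time points over 40 h of compound exposure. Cells with reagent were preincubated 5 h at 37 °C before compound addition.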

Assay [7] is described as follows: A CellTox Green Cytotoxicity Assay to monitor cytotoxicity in HepG2 cells - 40 hour (AID 1224879). Further: nearly all actives have a fitted effect of over 40% in size. A digest of the protocol:
as §3

The nature of assay [8]: A CellTox Green Cytotoxicity Assay to monitor cytotoxicity in HEK293 cells - 32 hour (AID 1224881). Further: nearly all actives have a fitted effect of over 40% in size. A digest of the protocol: as §2
A short description of assay [9]: qHTS RealTime-Glo MT Cell Viability Assay in HEK293 cells - 0 hour (AID 1224880). Further: nearly all actives have a fitted effect of over 45% in size. On activity change, negative = cytotoxicity: top concentration of the series differs between compounds. The method in brief: as §1
The nature of assay [10]: A CellTox Green Cytotoxicity Assay to monitor cytotoxicity in HepG2 cells - 24 hour (AID 1224878). Further: nearly all actives have a fitted effect of over 45% in size. A digest of the protocol:
as §3
On the % scale 0 is the no-effect control and ±100 the full control effect; potency means the concentration at half of the fitted maximal effect.

On to `CCN=C1C=CC(=C(c2ccc(N(CC)CC)cc2)c2ccc(N(CC)CC)cc2)c2ccccc21`, for which the Potency in [1] is 13.7 µM (active); in assay [2] it was 19.4 µM (active); in assay [3], 5.46 µM (active); in [4], 19.4 µM (active); in assay [5], 19.4 µM (active); in assay [6] it was 19.4 µM (active). Further, the values for the Potency in assay [7] and in assay [8] were 19.4 µM (active) and 13.7 µM (active), respectively.

In the case of `COc1nccnc1CC(C)C`, the Potency result in assay [1], in assay [2], in assay [4], in assay [5], in assay [6] and in assay [7] was “inactive” throughout. Also, the Potency result in assay [9] and in assay [8] was “inactive” each time. Also, the max response in [3] was 10.2%.

Turning to `O=C1c2c(O)ccc([N+](=O)[O-])c2C(=O)c2c([N+](=O)[O-])ccc(O)c21`, the Potency in [1] was 13.7 µM (active); in assay [2], 13.7 µM (active); in assay [3], 24.3 µM (active); in assay [9], 43.2 µM (active). The Potency result in [4], in assay [5], in assay [10], in [7] and in [8] was “inactive” throughout.

On to `CCC1CCCCC1`, for which the Potency result in [1], in [2], in assay [4], in assay [5], in assay [10] and in assay [7] was “inactive” throughout. For the same compound, the Potency entry in assay [9] and in assay [8] was “inactive” throughout. Further, in assay [3], the max response was -1.07%.

On to `COC(=O)CC#N`, for which the Potency result in [1], in assay [2], in assay [4], in [5], in assay [10] and in [7] was “inactive” in each case. The Potency result in assay [9] and in assay [8] was “inactive” each time. For the same compound, the max response in [3] is 9.57%.

In the case of `O=C[C@H](O)[C@H](O)[C@H](O)CO`, the Potency entry in assay [1], in [2], in assay [4], in [5], in [6] and in assay [7] was “inactive” each time. Further, the Potency entry in assay [9] and in [8] was “inactive” in each case. Further, in [3], the max response was 0.822%.

For the compound `CCCCCCCC(C)=O`, the Potency result in assay [1], in [2], in assay [4], in assay [5], in assay [6] and in assay [10] was “inactive” in each case. Further, the Potency result in assay [7], in assay [9] and in assay [8] was “inactive” each time. The max response in assay [3] is 0.179%.

For the compound `CCCCCCCC(=O)OCC`, the Potency entry in assay [1], in assay [2], in assay [4], in assay [5], in assay [10] and in [7] was “inactive” in each case. Further, the Potency entry in [9] and in [8] was “inactive” throughout. Moreover, the max response in [3] was -3.83%.

In the case of `NC(=O)C(=O)N/N=C/c1ccc([N+](=O)[O-])o1`, the Potency result in assay [1], in [2], in assay [4], in assay [5], in assay [6] and in [10] was “inactive” in each case. Also, the Potency result in [9] and in [8] was “inactive” throughout. Further, in assay [3], the max response was 5.32%.

Turning to `CC(C)(c1cc(Br)c(O)c(Br)c1)c1cc(Br)c(O)c(Br)c1`, the Potency entry in assay [1], in assay [2], in assay [4], in assay [5], in assay [6] and in [7] was “inactive” throughout. The Potency entry in assay [9] and in assay [8] was “inactive” in each case. In addition, in assay [3], the max response was -17.7%.

For the compound `CCc1cccc(CC)c1N(COC)C(=O)CS(=O)(=O)O`, the Potency result in assay [1], in assay [2], in assay [4], in assay [5], in assay [10] and in assay [7] was “inactive” throughout. For the same compound, the Potency result in assay [9] and in assay [8] was “inactive” each time. The max response in assay [3] is 20.8%.

Take `C=C(C)CCCC`: the Potency result in [1], in assay [2], in assay [4], in [5], in [10] and in [7] was “inactive” in each case. The Potency entry in [9] and in [8] was “inactive” in each case. Besides, the max response in [3] was 3.81%.

As to `CCCCCCCCCCCCCC[n+]1ccccc1`, the Potency in [1] is 27.5 µM (active); in assay [2], 49 µM (active); in assay [3], 1.74 µM (active); in assay [4], 38.9 µM (active); in assay [5], 19.5 µM (active); in assay [10], 15.5 µM (active). For the same compound, the Potency in assay [7] is 11 µM (active); in [8], 34.7 µM (active). For the same compound, the Potency entry in [9] was “inactive”.

As for `CCO[Si](CCCSSSSCCC[Si](OCC)(OCC)OCC)(OCC)OCC`, the Potency entry in assay [1], in assay [2], in assay [5], in [6], in assay [10] and in assay [7] was “inactive” in each case. In addition, the Potency result in assay [9] was “inactive”. In addition, the max response in [3] was -16.8%.

Turning to `CSc1ccc2c(c1)N(CCC1CCCCN1C)c1ccccc1S2` (stereo unspecified), the Potency was 17.3 µM (active) in assay [1]; 54.7 µM (active) and 23.9 µM (active) in [2]; 15.4 µM (active) in assay [3]; 24.4 µM (active) in [4]; 54.7 µM (active) and 26.8 µM (active) in assay [5]; 38.7 µM (active) and 23.9 µM (active) in assay [10]. The Potency is 34.5 µM (active) and 23.9 µM (active) in [7]; 30.8 µM (active) in [8].

With `Cn1cnc2ncnc(N)c21`, the Potency entry in assay [1], in assay [2], in [4], in assay [5], in [7] and in assay [9] was “inactive” throughout. Besides, the Potency result in [8] is “inactive”. The max response in assay [3] was 11.2%.

On to `CCC(=O)CC(C)CC` (stereo unspecified), for which the activity change, negative = cytotoxicity in assay [1] was 5.55% [at 0.29 µM]; in assay [9], 6.1% [at 0.29 µM]. Further, the viability change, negative = cytotoxic in [2] is 1.82% [at 0.29 µM]. Further, the max response in [3] was 3.72%. The activity change in assay [4] was 8.11% [at 0.29 µM, stronger effect = higher value]. In addition, the cytotoxicity increase in assay [5] was 5.23% [at 0.29 µM]; in [7], 5.43% [at 0.29 µM]; in assay [8] it was 9.56% [at 0.29 µM].

On to `CCOCOCC`, for which the Potency entry in [1], in [2], in assay [4], in [6], in assay [10] and in [7] was “inactive” each time. Further, the Potency result in assay [9] and in [8] was “inactive” each time. In addition, the max response in assay [3] is 5.75%.

`c1ccc2c(c1)CCC2`: the Potency entry in [1], in [2], in assay [4], in assay [6], in assay [10] and in [7] was “inactive” throughout. Besides, the Potency entry in [9] and in [8] was “inactive” in each case. Moreover, in assay [3], the max response is 5.18%.

For the compound `CCOC(=O)CN`, the Potency result in [1], in [2], in assay [4], in [6], in assay [7] and in assay [9] was “inactive” in each case. In addition, the Potency entry in assay [8] was “inactive”. Besides, the max response in assay [3] was -0.943%.

Turning to `C/C=C/CO`, the Potency result in assay [1], in assay [2], in assay [4], in assay [6], in assay [7] and in assay [9] was “inactive” each time. Also, in assay [8], the Potency entry is “inactive”. The max response in assay [3] is 8.59%.

Take `N[C@@H](CSSC[C@H](N)C(=O)O)C(=O)O`: the activity change, negative = cytotoxicity in assay [1] was 13.2% [at 0.29 µM]; in assay [9] it was 18.3% [at 0.29 µM]. Further, the viability change, negative = cytotoxic in assay [2] was 3.56% [at 0.29 µM]. Moreover, in assay [3], the max response was 2.95%. For the same compound, the activity change in assay [4] is 7.29% [at 0.29 µM, stronger effect = higher value]. The activity change, negative = cytotoxic in assay [6] was -2.71% [at 0.29 µM]. The cytotoxicity increase is 5.29% [at 0.29 µM] in assay [7] and 2.69% [at 0.29 µM] in assay [8].
